Assay results published in PubChem BioAssay AID1159580 (chemical genetic matrix, 2015).
Where “and” joins values, the source holds several entries; their conditions need not be identical. Identical values can stand only once. Among all 5,500 compounds or so, about 2,000 (36%) were called active. Another 18% or so got no clear call; they are omitted. Cut-off read from the data, not from the text of the source: active = normalized growth mostly below about 0.91 (no sharp cut-off); inconclusive = no clear call, values can overlap the other calls; inactive = mostly above about 0.92. The list shows a part of the results.

Experiment: chemical genetic growth profiling, strain panel (AID 1159580);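 note: tested at 20 µM; growth read once vehicle control cultures reached saturation at 30 °C; 1 = growth at the plate median or of vehicle wells; lower values mean less growth of the strain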
Settings: S. cerevisiae deletion strains, growth OD

Measured: normalized growth

CCC(=O)OC1[C@@H]2CC3=C4CC(=O)O[C@@H](c5ccoc5)[C@]4(C)CCC3[C@@](C)(C2=O)[C@@H](CC(=O)OC)C1(C)C (stereo partly specified)
inactive: locus YAL021C, strain ccr4, stronger effect = lower value 1.03 | locus YAL026C, strain drs2, stronger effect = lower value 0.973 | locus YAL030W, strain snc1, stronger effect = lower value 0.998 | locus YBL061C, strain skt5, stronger effect = lower value 0.992 | locus YBR009C, strain hhf1, stronger effect = lower value 0.992 | locus YBR021W, strain FUR4, stronger effect = lower value 1.01 | locus YBR023C, strain chs3, stronger effect = lower value 0.995 | locus YBR171W, strain sec66, stronger effect = lower value 0.983 | locus YBR229C, strain ROT2, stronger effect = lower value 1 | locus YBR231C, strain swc5, stronger effect = lower value 0.989 | locus YBR279W, strain paf1, stronger effect = lower value 0.999 | locus YCL011C, strain gbp2, stronger effect = lower value 1.01 | locus YCL016C, strain dcc1, stronger effect = lower value 1.01 | locus YCL029C, strain bik1, stronger effect = lower value 1.02 | locus YCL061C, strain MRC1, stronger effect = lower value 0.998 | locus YCL069W, strain vba3, stronger effect = lower value 0.995 | locus YCR088W, strain abp1, stronger effect = lower value 0.996 | locus YDL005C, strain med2, stronger effect = lower value 0.978 | locus YDL035C, strain GPR1, stronger effect = lower value 1 | locus YDL040C, strain nat1, stronger effect = lower value 0.976 | locus YDL074C, strain BRE1, stronger effect = lower value 1.01 | locus YDL101C, strain DUN1, stronger effect = lower value 1 | locus YDL185W, strain tfp1, stronger effect = lower value 1.02 | locus YDL192W, strain arf1, stronger effect = lower value 1.01 | locus YDR001C, strain nth1, stronger effect = lower value 0.992 | locus YDR069C, strain doa4, stronger effect = lower value 0.982 | locus YDR101C, strain arx1, stronger effect = lower value 1.02 | locus YDR137W, strain rgp1, stronger effect = lower value 0.901 | locus YDR159W, strain sac3, stronger effect = lower value 0.991 | locus YDR162C, strain NBP2, stronger effect = lower value 0.999 | locus YDR195W, strain ref2 0.984 | locus YDR297W, strain sur2, stronger effect = lower value 0.994 | locus YDR318W, strain mcm21, stronger effect = lower value 1.01 | locus YDR334W, strain swr1, stronger effect = lower value 0.982 | locus YDR335W, strain msn5, stronger effect = lower value 0.996 | locus YDR388W, stronger effect = lower value 1.01 | locus YDR392W, strain spt3, stronger effect = lower value 0.837 | locus YDR502C, strain sam2, stronger effect = lower value 1.02 | locus YEL003W, strain gim4, stronger effect = lower value 0.989 | locus YEL037C, strain rad23, stronger effect = lower value 0.984 | locus YEL061C, strain CIN8 (second series), stronger effect = lower value 0.986 | locus YEL061C, strain CIN8, stronger effect = lower value 0.992 | locus YER015W, strain faa2, stronger effect = lower value 1 | locus YER016W, strain bim1, stronger effect = lower value 0.991 | locus YER110C, stronger effect = lower value 1.02 | locus YER111C, strain swi4, stronger effect = lower value 0.977 | locus YER155C, strain BEM2 (second series), stronger effect = lower value 1 | locus YER155C, strain BEM2, stronger effect = lower value 0.998 | locus YER167W, strain BCK2, stronger effect = lower value 0.994 | locus YFR010W, strain ubp6, stronger effect = lower value 0.984 | locus YGL078C, strain dbp3, stronger effect = lower value 1 | locus YGL086W, strain mad1, stronger effect = lower value 1 | locus YGL167C, strain pmr1, stronger effect = lower value 0.989 | locus YGL173C, strain kem1, stronger effect = lower value 0.979 | locus YGL227W, strain vid30, stronger effect = lower value 0.988 | locus YGL240W, strain doc1, stronger effect = lower value 0.99 | locus YGL248W, strain PDE1, stronger effect = lower value 1 | locus YGL253W, strain hxk2, stronger effect = lower value 0.954 | locus YGR135W, strain pre9, stronger effect = lower value 1.02 | locus YGR252W, strain gcn5, stronger effect = lower value 1.05 | locus YHR013C, strain ard1, stronger effect = lower value 0.966 | locus YHR027C, strain rpn1, stronger effect = lower value 0.988 | locus YHR030C, strain SLT2, stronger effect = lower value 1 and 0.969 | locus YHR079C, strain IRE1 (second series), stronger effect = lower value 1.01 | locus YHR079C, strain IRE1, stronger effect = lower value 0.987 | locus YHR094C, strain hxt1, stronger effect = lower value 1.01 | locus YHR129C, strain ARP1, stronger effect = lower value 1 | locus YHR142W, strain chs7, stronger effect = lower value 1.01 | locus YHR200W, strain rpn10, stronger effect = lower value 1.02 | locus YIL066C, strain RNR3, stronger effect = lower value 0.999 | locus YIL073C, strain SPO22, stronger effect = lower value 1.05 | locus YIL125W, strain kgd1, stronger effect = lower value 1.01 | locus YIR030C, strain dcg1, stronger effect = lower value 1.01 | locus YJL092W, strain hpr5, stronger effect = lower value 0.995 | locus YJL095W, strain BCK1 (second series), stronger effect = lower value 0.995 | locus YJL095W, strain BCK1, stronger effect = lower value 0.992 and 0.999 | locus YJL115W, strain asf1, stronger effect = lower value 0.989 | locus YJL129C, strain trk1, stronger effect = lower value 0.974 | locus YJL134W, strain LCB3, stronger effect = lower value 0.998 | locus YJL154C, strain vps35, stronger effect = lower value 0.996 | locus YJL164C, strain tpk1, stronger effect = lower value 1.01 | locus YJL166W, strain qcr8, stronger effect = lower value 1 | locus YJL168C, strain set2, stronger effect = lower value 1 | locus YJL187C, strain SWE1 (second series), stronger effect = lower value 1.01 | locus YJL187C, strain SWE1, stronger effect = lower value 0.998 | locus YJR043C, strain POL32, stronger effect = lower value 1.02
